Measurements published in PubChem BioAssay (NCI).
Several values for one entry are separate records, joined by “and”; a condition that tells them apart may be missing. Identical values can stand only once. Compounds without any hit were thinned out: in the full panel of roughly 83,000, 20% have a hit.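 A percent growth of 40 corresponds to 60% growth inhibition; 0 means no net growth; -100 means all cells died. Active threshold: below 10.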 Activity calls are given as the source filed them.

Experiments:
Experiment in all cases: NCI-60 one-dose screen, 48 h (100 = growth as untreated, 0 = no growth, -100 = all killed)
Conditions in all cases: 10 µM unless noted
SK-MEL-2 melanoma = test system: SK-MEL-2 melanoma
EKVX NSCLC = test system: EKVX NSCLC
SN12C renal = test system: SN12C renal
UO-31 renal = test system: UO-31 renal
TK-10 renal = test system: TK-10 renal
ACHN renal = test system: ACHN renal
CAKI-1 renal = test system: CAKI-1 renal
A498 renal = test system: A498 renal
CCRF-CEM leukemia = test system: CCRF-CEM leukemia
MOLT-4 leukemia = test system: MOLT-4 leukemia
SR leukemia = test system: SR leukemia
RPMI-8226 leukemia = test system: RPMI-8226 leukemia
OVCAR-8 ovarian = test system: OVCAR-8 ovarian
OVCAR-5 ovarian = test system: OVCAR-5 ovarian
OVCAR-4 ovarian = test system: OVCAR-4 ovarian
SK-OV-3 ovarian = test system: SK-OV-3 ovarian
IGROV1 ovarian = test system: IGROV1 ovarian
OVCAR-3 ovarian = test system: OVCAR-3 ovarian
HS 578T breast = test system: HS 578T breast
NCI/ADR-RES ovarian = test system: NCI/ADR-RES ovarian

Measured: growth

COCCOc1cc2ncnc(N3CCN(S(=O)(=O)c4ccccc4Cl)CC3)c2cc1OCCOC
inactive: SK-MEL-2 melanoma 88.1% | EKVX NSCLC 90.9% | SN12C renal 105% | UO-31 renal 70% | TK-10 renal 98.9% | ACHN renal 97.5% | CAKI-1 renal 86.6% | A498 renal 54.9% | CCRF-CEM leukemia 79% | MOLT-4 leukemia 65.2% | SR leukemia 22% | RPMI-8226 leukemia 82.5% | OVCAR-8 ovarian 93.9% | OVCAR-5 ovarian 102% | OVCAR-4 ovarian 102% | SK-OV-3 ovarian 104% | IGROV1 ovarian 89.7% | OVCAR-3 ovarian 91.5% | HS 578T breast 93.5% | NCI/ADR-RES ovarian 66.9%

COc1ccc(Oc2nc(Nc3ccc(N4CCOCC4)cc3)ncc2NC(=O)c2cccc(C(F)(F)F)c2)cc1
inactive: SK-MEL-2 melanoma 97.2% | EKVX NSCLC 81.3% | SN12C renal 85.8% | UO-31 renal 71.2% | TK-10 renal 93% | ACHN renal 79.9% | CAKI-1 renal 88.9% | A498 renal 63.4% | CCRF-CEM leukemia 49.9% | MOLT-4 leukemia 43.7% | SR leukemia 35.7% | RPMI-8226 leukemia 59.8% | OVCAR-8 ovarian 78.5% | OVCAR-5 ovarian 111% | OVCAR-4 ovarian 96.4% | SK-OV-3 ovarian 85.7% | IGROV1 ovarian 88.5% | OVCAR-3 ovarian 82.7% | HS 578T breast 91.4% | NCI/ADR-RES ovarian 79.7%

COC(=O)c1nc(-c2ccc(C)cc2)oc1Sc1ccc(C)cc1
inactive: SK-MEL-2 melanoma 104% | EKVX NSCLC 105% | SN12C renal 96% | UO-31 renal 82.6% | TK-10 renal 106% | ACHN renal 96.1% | CAKI-1 renal 95% | A498 renal 130% | CCRF-CEM leukemia 86.9% | MOLT-4 leukemia 71.7% | SR leukemia 76.1% | RPMI-8226 leukemia 81.4% | OVCAR-8 ovarian 98.5% | OVCAR-5 ovarian 97.8% | OVCAR-4 ovarian 101% | SK-OV-3 ovarian 92.1% | IGROV1 ovarian 110% | OVCAR-3 ovarian 108% | HS 578T breast 108% | NCI/ADR-RES ovarian 108%

Cc1ccc(NC(=O)N/C(N)=N/c2nc(=O)c3ccccc3s2)cc1
inactive: SK-MEL-2 melanoma 106% | EKVX NSCLC 93.7% | SN12C renal 93.8% | UO-31 renal 90.4% | TK-10 renal 116% | ACHN renal 102% | CAKI-1 renal 86.9% | A498 renal 63% | MOLT-4 leukemia 99.8% | SR leukemia 88.1% | RPMI-8226 leukemia 101% | OVCAR-8 ovarian 101% | OVCAR-5 ovarian 102% | OVCAR-4 ovarian 99.8% | SK-OV-3 ovarian 94.5% | IGROV1 ovarian 91.9% | OVCAR-3 ovarian 100% | HS 578T breast 82.9% | NCI/ADR-RES ovarian 110%
active: CCRF-CEM leukemia -23%

CCN(c1cc(-c2ccc(CN3CCC(/C=C/S(=O)(=O)c4ccccc4)CC3)cc2)cc(C(=O)NCc2c(C)cc(C)[nH]c2=O)c1C)C1CCOCC1
inactive: SK-MEL-2 melanoma 92.5% | EKVX NSCLC 87.4% | SN12C renal 63.6% | UO-31 renal 44.7% | TK-10 renal 121% | ACHN renal 80% | CAKI-1 renal 51.4% | A498 renal 51.1% | CCRF-CEM leukemia 38.2% | MOLT-4 leukemia 26.8% | SR leukemia 17.9% | RPMI-8226 leukemia 19.2% | OVCAR-8 ovarian 75% | OVCAR-5 ovarian 90.3% | OVCAR-4 ovarian 73% | SK-OV-3 ovarian 86.2% | IGROV1 ovarian 53.7% | OVCAR-3 ovarian 77.3% | HS 578T breast 62.2% | NCI/ADR-RES ovarian 73.7%

C[N+]1=C(/C=C\C=C\c2ccccc2)C(C)(C)c2ccccc21
inactive: SK-MEL-2 melanoma 10.9% | EKVX NSCLC 31.5% | UO-31 renal 39.3% | TK-10 renal 50.3% | ACHN renal 43.8% | CAKI-1 renal 38.4% | A498 renal 61.2% | OVCAR-8 ovarian 12.2% | OVCAR-5 ovarian 45.1% | OVCAR-4 ovarian 39.9% | SK-OV-3 ovarian 92.8% | IGROV1 ovarian 19.9% | HS 578T breast 25% | NCI/ADR-RES ovarian 75.3%
active: SN12C renal -2.25% | CCRF-CEM leukemia -8.67% | MOLT-4 leukemia 0.0688% | SR leukemia -14.3% | RPMI-8226 leukemia -25.5% | OVCAR-3 ovarian -4.63%

COc1cccc(C2C(C#N)=C(N)Oc3cc(OCCCCCC[P+](c4ccccc4)(c4ccccc4)c4ccccc4)ccc32)c1 (stereo not given)
active: SK-MEL-2 melanoma -59.2% | EKVX NSCLC -0.839% | SN12C renal -31.4% | TK-10 renal -16.5% | CAKI-1 renal -8.91% | A498 renal -30% | CCRF-CEM leukemia 1.92% | MOLT-4 leukemia -15.8% | SR leukemia -48.8% | RPMI-8226 leukemia -36.4% | OVCAR-8 ovarian 1.01% | OVCAR-5 ovarian -2.3% | OVCAR-4 ovarian 2.58% | SK-OV-3 ovarian -33.5% | IGROV1 ovarian -55.8% | OVCAR-3 ovarian -81.3% | HS 578T breast -16.5%
inactive: UO-31 renal 39.2% | ACHN renal 18% | NCI/ADR-RES ovarian 85.2%

N#Cc1ccccc1-c1ccc(Cn2c(-c3cscn3)nc3c(Cl)cccc32)cc1
inactive: SK-MEL-2 melanoma 75.9% | EKVX NSCLC 76.9% | SN12C renal 91.2% | UO-31 renal 46% | TK-10 renal 81.4% | ACHN renal 80.8% | CAKI-1 renal 70.9% | A498 renal 74.8% | CCRF-CEM leukemia 65.8% | MOLT-4 leukemia 48.2% | SR leukemia 55.2% | RPMI-8226 leukemia 48.3% | OVCAR-8 ovarian 78.2% | OVCAR-5 ovarian 86.8% | OVCAR-4 ovarian 62% | SK-OV-3 ovarian 82.6% | IGROV1 ovarian 89.1% | OVCAR-3 ovarian 63.3% | HS 578T breast 85.5% | NCI/ADR-RES ovarian 73.3%

Cc1ccc(-c2nc3nc(-c4ccc(F)cc4)nc(N4CCCNCC4)c3o2)cc1
inactive: A498 renal 77.5%
active: SK-MEL-2 melanoma -61.2% | EKVX NSCLC -75.6% | SN12C renal -91.2% | UO-31 renal -88.5% | TK-10 renal -93.8% | ACHN renal -99.3% | CAKI-1 renal -95.4% | CCRF-CEM leukemia -77.7% | MOLT-4 leukemia -61.1% | SR leukemia -37.3% | RPMI-8226 leukemia -62.4% | OVCAR-8 ovarian -74.8% | OVCAR-5 ovarian -97.3% | OVCAR-4 ovarian -89% | SK-OV-3 ovarian -88.8% | IGROV1 ovarian -88.3% | OVCAR-3 ovarian -96% | HS 578T breast -75.9% | NCI/ADR-RES ovarian -77.7%

CN1CCCc2cc(/C=C3\SC(=S)N(C(Cc4ccc(O)cc4)C(=O)O)C3=O)ccc21 (stereo not given)
inactive: SK-MEL-2 melanoma 103% | EKVX NSCLC 91.6% | SN12C renal 93.3% | UO-31 renal 79.7% | TK-10 renal 102% | ACHN renal 103% | CAKI-1 renal 89% | A498 renal 87.8% | CCRF-CEM leukemia 106% | MOLT-4 leukemia 103% | SR leukemia 105% | RPMI-8226 leukemia 95.8% | OVCAR-8 ovarian 99.2% | OVCAR-5 ovarian 101% | OVCAR-4 ovarian 98.2% | SK-OV-3 ovarian 107% | IGROV1 ovarian 102% | OVCAR-3 ovarian 95.5% | HS 578T breast 102% | NCI/ADR-RES ovarian 100%

CC[C@H](C)[C@H](NC(=O)[C@H](CCCCN)NC(=O)[C@H](CCCCN)NC(=O)[C@@H](NC(=O)[C@@H](NC(=O)[C@@H](N)Cc1cnc[nH]1)[C@@H](C)CC)[C@@H](C)CC)C(=O)N[C@@H](CCCNC(=N)N)C(=O)N[C@H](C(=O)N[C@@H](Cc1c[nH]c2ccccc12)C(=O)N[C@@H](Cc1ccc(O)cc1)C(=O)N[C@@H](CCCNC(=N)N)C(=O)N[C@@H](CCCCN)C(=O)N[C@@H](C)C(=O)N[C@@H](Cc1c[nH]c2ccccc12)C(=O)N[C@@H](Cc1cnc[nH]1)C(=O)N[C@H](C(=O)N[C@@H](CC(C)C)C(=O)NCC(=O)N[C@@H](CCCCN)C(=O)N[C@H](C(N)=O)C(C)C)C(C)C)[C@@H](C)O
inactive: SK-MEL-2 melanoma 12.7% | SN12C renal 12.1% | UO-31 renal 81.9% | ACHN renal 70.8% | CAKI-1 renal 17.5% | A498 renal 66.2% | CCRF-CEM leukemia 76.2% | MOLT-4 leukemia 56.7% | SR leukemia 71.9% | RPMI-8226 leukemia 56.1% | OVCAR-8 ovarian 33.7% | OVCAR-5 ovarian 48.4% | OVCAR-4 ovarian 77.9% | SK-OV-3 ovarian 35% | IGROV1 ovarian 39.2% | OVCAR-3 ovarian 44.9% | HS 578T breast 11.6% | NCI/ADR-RES ovarian 34.8%
active: EKVX NSCLC -26.4% | TK-10 renal -16.8%

Nc1ccccc1SC(CC(=O)c1ccccc1)c1ccc([N+](=O)[O-])cc1 (stereo not given)
13.4% (inactive) and 2.29% (active): SR leukemia
inactive: SK-MEL-2 melanoma 137% and 87.4% | EKVX NSCLC 97.1% | SN12C renal 94% and 92.5% | UO-31 renal 55.1% and 39.2% | TK-10 renal 118% and 109% | ACHN renal 99.8% and 93.6% | CAKI-1 renal 70.2% and 91.7% | A498 renal 94.6% and 99.5% | CCRF-CEM leukemia 69.2% and 51.9% | MOLT-4 leukemia 82.3% and 61.6% | OVCAR-8 ovarian 95.5% and 95.8% | OVCAR-5 ovarian 118% and 114% | OVCAR-4 ovarian 93.8% and 87.8% | SK-OV-3 ovarian 108% and 95% | IGROV1 ovarian 117% and 76.1% | OVCAR-3 ovarian 105% and 63.8% | HS 578T breast 103% and 105% | NCI/ADR-RES ovarian 98.2% and 91.9%
active: RPMI-8226 leukemia -1.33% and -0.234%

COc1ccc(-c2nn3c(-c4cc(F)c(Cl)cc4Cl)nnc3s2)cc1
inactive: SK-MEL-2 melanoma 66.8% | EKVX NSCLC 75.4% | SN12C renal 72.5% | UO-31 renal 49.7% | TK-10 renal 105% | ACHN renal 66.7% | CAKI-1 renal 37.7% | A498 renal 65.9% | MOLT-4 leukemia 21.6% | SR leukemia 13.1% | RPMI-8226 leukemia 29.9% | OVCAR-8 ovarian 67.5% | OVCAR-5 ovarian 59.5% | OVCAR-4 ovarian 80% | SK-OV-3 ovarian 61.1% | IGROV1 ovarian 40.6% | OVCAR-3 ovarian 27.8%
active: CCRF-CEM leukemia 9.61% | HS 578T breast -20.6% | NCI/ADR-RES ovarian 3.63%

O=C1c2cc3c(cc2-c2c1c1ccc(Cl)cc1c(=O)n2CCCn1ccnc1)OCO3
inactive: SK-MEL-2 melanoma 31.1% | EKVX NSCLC 42.4% | SN12C renal 12.6% | TK-10 renal 46.3% | OVCAR-8 ovarian 11.4% | OVCAR-4 ovarian 13.7% | IGROV1 ovarian 28.3% | HS 578T breast 46.3%
active: UO-31 renal -7.59% | ACHN renal -19% | CAKI-1 renal 9.62% | A498 renal -12.9% | CCRF-CEM leukemia 3.44% | MOLT-4 leukemia -28.2% | SR leukemia -19.4% | RPMI-8226 leukemia -23.6% | OVCAR-5 ovarian 3.22% | SK-OV-3 ovarian 8.75% | OVCAR-3 ovarian -5.45% | NCI/ADR-RES ovarian -26.4%
